Reference: PubChem BioAssay (NCATS)
Results filed as inconclusive are left out. Activity calls are given as the source filed them. The call rests on the fitted dose curve; in most records, active means well fitted inhibition curve with a large enough effect; inconclusive means small, poorly fitted or top-dose-only effect; inactive means flat fitted curve, though single readings scatter.

What was measured:
Experiment in all cases: qHTS profiling for inhibitors of Plasmodium falciparum proliferation (AID 504749); further: nearly all actives have a fitted effect of over 60% in size
Conditions in all cases: P. falciparum in erythrocytes, SYBR Green DNA, 72 h; series mostly up to 28.7 µM
CP191 = tested on: CP191
Outline: (§1)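 In a 72 h erythrocytic culture (37 C, humidified, 5% CO2) at 2.5% hematocrit and 0.3% starting parasitemia, compounds were tested; SYBR Green I in detergent lysis buffer stained parasite DNA overnight.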

CP192 = tested on: CP192
Outline: as §1

CP194 = tested on: CP194
Outline: as §1

CP201 = tested on: CP201
Outline: as §1

CP203 = tested on: CP203
Outline: as §1

CP211 = tested on: CP211
Outline: as §1

CP215 = tested on: CP215
Outline: as §1

CP217 = tested on: CP217
Outline: as §1

CP237 = tested on: CP237
Outline: as §1

CP238 = tested on: CP238
Outline: as §1

CP247 = tested on: CP247
Outline: as §1

CP250 = tested on: CP250
Outline: as §1

CP252 = tested on: CP252
Outline: as §1

CP256 = tested on: CP256
Outline: as §1

CP260 = tested on: CP260
Outline: as §1

CP262 = tested on: CP262
Outline: as §1

CP265 = tested on: CP265
Outline: as §1

CP266 = tested on: CP266
Outline: as §1

CP268 = tested on: CP268
Outline: as §1

CP269 = tested on: CP269
Outline: as §1

Measured: Potency

CC(S)C(=O)NCC(=O)O (stereo not given)
inactive: all assays above

O=C(O)CCNC(=O)c1ccc(N=Nc2ccc(O)c(C(=O)O)c2)cc1
inactive: all assays above

CC(C)[C@H](N)C(=O)OCCOCn1cnc2c(=O)[nH]c(N)nc21
inactive: all assays above

C[C@]12CCC(=O)C=C1CC[C@@H]1[C@H]2[C@@H](O)C[C@@]2(C)[C@H]1CC[C@]2(O)C(=O)CO
inactive: all assays above

CCN(CCO)CCCC(C)Nc1ccnc2cc(Cl)ccc12 (stereo not given)
inactive: all assays above

CC1(C)NC(=O)N(c2ccc([N+](=O)[O-])c(C(F)(F)F)c2)C1=O
inactive: all assays above

Nc1cccc2c1CN(C1CCC(=O)NC1=O)C2=O (stereo not given)
inactive: all assays above

N[C@@H](Cc1cc(I)c(Oc2cc(I)c(O)c(I)c2)c(I)c1)C(=O)O
inactive: all assays above

CCOc1cc(CC(=O)N[C@@H](CC(C)C)c2ccccc2N2CCCCC2)ccc1C(=O)O
inactive: all assays above

C=CCc1cc(OC)c(O)c(C(=O)NCCO)c1
inactive: all assays above

Cc1c(OCC(F)(F)F)ccnc1CS(=O)c1nc2ccccc2[nH]1 (stereo not given)
inactive: all assays above

Nc1ccn([C@@H]2O[C@H](CO)[C@@H](O)C2O)c(=O)n1 (stereo not given in full)
inactive: all assays above

Cc1cc2c(s1)Nc1ccccc1N=C2N1CCN(C)CC1
inactive: all assays above

O=C(NC(Cc1cc(=O)[nH]c2ccccc12)C(=O)O)c1ccc(Cl)cc1 (stereo not given)
inactive: all assays above

N=C(N=C(N)N)N1CCOCC1
inactive: all assays above

COc1cc2c(cc1OC)C1CC(=O)C(CC(C)C)CN1CC2 (stereo not given)
inactive: all assays above

CC1(C)CCC(C)(C)c2cc(NC(=O)c3ccc(C(=O)O)cc3)ccc21
inactive: all assays above

CCC1=C(C)CN(C(=O)NCCc2ccc(S(=O)(=O)NC(=O)NC3CCC(C)CC3)cc2)C1=O (stereo not given)
inactive: all assays above

O=C(O)c1cccnc1Nc1cccc(C(F)(F)F)c1
inactive: all assays above

COc1cc(OC)c(C(=O)CCCN2CCCC2)c(OC)c1
inactive: all assays above

Cc1ccc(C)c(OCCCC(C)(C)C(=O)O)c1
inactive: all assays above

Nc1cc(C(Cl)=C(Cl)Cl)c(S(N)(=O)=O)cc1S(N)(=O)=O
inactive: all assays above

CCCCc1ccc2nc(NC(=O)OC)[nH]c2c1
inactive: all assays above

CCCOc1ccc2nc(NC(=O)OC)[nH]c2c1
inactive: all assays above

O=C(O)c1cccc(-c2noc(-c3ccccc3F)n2)c1
inactive: all assays above

Nc1ccc(S(N)(=O)=O)cc1
inactive: all assays above

O=C(O)c1cc(=O)c2c(OCC(O)COc3cccc4oc(C(=O)O)cc(=O)c34)cccc2o1
inactive: all assays above
